Screening data: PubChem BioAssay, National Center for Advancing Translational Sciences (NCATS)
Sampled rows, rich in hits. Any-hit rate of the full collection: about 1.5%.
PI5P4K alpha inh: PI5P4K alpha (human) kinase inhibition | P48426 | PI5P4Kalpha enzyme, ADP-Glo luminescence, 60 min; active compounds read low | max response, % | 330,000 tested, 1.2% active | AID 652105; active means max response of -50% or lower; inconclusive means between -30% and -50%; inactive means -30% or higher; further: value at the top dose of about 77 µM; on the % scale 0 is the no-effect control and ±100 the full control effect
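PI5P4Kalpha ADP-Glo assay; 5 microM ATP final; 60 min RT reaction; HEPES pH 7.4/EGTA/CHAPS, 5% DMSO; controls lacking substrate or enzyme; luminescent end-point.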
APEX1 inh: blocks human APE1 abasic DNA cleavage. Potency, µM (highest dose often 65.8 µM), without a hit: at the highest dose activity change, negative = inhibition, usual class: inhibitors. 350,000 tested, 0.35% active. recombinant APE1, TAMRA/BHQ-2 abasic DNA cleavage fluorescence;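 further: potency means the concentration at half of the fitted maximal effect; plate controls were vehicle for no effect and reference inhibitor for full effect; nearly all actives have a fitted effect of over 55% in size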
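Activity was derived from the fluorescence gain between first and third kinetic reads (60 s intervals, ex 525/em 598 nm) after 50 nM THF-abasic TAMRA/BHQ-2 duplex was added to 0.75 nM APE1 preincubated 15 min with compound.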
BLM helicase inh-1: inhibitors of human Bloom syndrome helicase BLM; P54132; recombinant BLM DNA unwinding, fluorescence dequenching; Potency, µM (titrated, usually from 56.1 µM), without a hit: at the top dose activity change, negative = inhibition, hits mostly inhibitors; 350,000 tested, 0.2% active; AID 2528;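 further: potency means the concentration at half of the fitted maximal effect; plate controls were vehicle for no effect and no enzyme for full effect; nearly all actives have a fitted effect of over 35% in size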
WRN helicase inh-1: blocks human WRN helicase; WRN helicase unwinding, fluorescent forked duplex, kinetic; 360,000 tested, 0.46% active; AID 651768; Q14191; Potency, µM (highest dose often 114 µM), for inactives: at the top dose activity change, negative = inhibition, usual class: inhibitors; further: potency means the concentration at half of the fitted maximal effect; on the % scale 0 is the no-effect control and ±100 the full control effect; nearly all actives have a fitted effect of over 55% in size
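Enzyme (20 nM final) and test compound sit together 15 min at room temperature before substrate addition. Substrate is a single-forked duplex oligonucleotide (100 nM) labelled with fluorophore and quencher, with 2 mM ATP; helicase unwinding raises red fluorescence, read kinetically.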
FEN1 inh-1: human FEN1 inhibition; Recombinant FEN1 flap cleavage, fluorescence, 15 min; 390,000 tested, 0.35% active; AID 588795; Potency, µM (titrated, usually from 114 µM), for the others: top-dose activity change, negative = inhibition, hits mostly inhibitors; further: potency means the concentration at half of the fitted maximal effect; on the % scale 0 is the no-effect control and ±100 the full control effect; nearly all actives have a fitted effect of over 65% in size
Target sequence (P39748 whole entry, looked up): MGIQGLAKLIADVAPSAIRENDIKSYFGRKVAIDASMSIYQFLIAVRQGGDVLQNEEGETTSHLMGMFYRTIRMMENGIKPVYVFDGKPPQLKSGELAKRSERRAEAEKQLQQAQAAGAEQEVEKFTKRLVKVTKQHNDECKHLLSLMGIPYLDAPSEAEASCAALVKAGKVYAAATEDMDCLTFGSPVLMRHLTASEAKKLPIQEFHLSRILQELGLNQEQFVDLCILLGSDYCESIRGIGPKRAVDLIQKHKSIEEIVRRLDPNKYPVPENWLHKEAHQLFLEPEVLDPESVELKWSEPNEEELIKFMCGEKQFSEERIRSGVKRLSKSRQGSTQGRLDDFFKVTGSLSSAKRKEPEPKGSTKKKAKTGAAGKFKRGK
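FEN1 at 10 nM preincubated with compounds 15 min at room temperature, then flap DNA substrate added at 50 nM final. Signal read at 0 and 15 min; concentration-response fitted with four-parameter Hill equation.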
RECQ1 helicase: inhibitors of human RECQ1 DNA helicase; P46063; RECQ1 DNA unwinding, red fluorescence kinetic read; Potency, µM (highest dose often 57.3 µM), for inactives: at the highest dose activity, negative = inhibition, hits mostly inhibitors; 240,000 tested, 0.54% active;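 further: potency means the concentration at half of the fitted maximal effect; plate controls were vehicle for no effect and no enzyme for full effect; nearly all actives have a fitted effect of over 30% in size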
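50 nM RECQ1T1 preincubated 15 min with compound in Tris pH 8.0 buffer with MgCl2, DTT, Tween-20 and 2.5 ug/ml poly(dI-dC); started with 200 nM TAMRA/BHQ-2 forked duplex and 2 mM ATP. Unwinding read as fluorescence (525/598 nm), two reads 2 h apart.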
FEN1 inh-2: FEN1 inhibition, cherry-pick retest | Potency, µM, hits mostly inhibitors | FEN1 flap cleavage, TAMRA/BHQ2 fluorogenic DNA substrate | 880 tested, 79% active | shares compounds with FEN1 inh-1; further: potency means the concentration at half of the fitted maximal effect; nearly all actives have a fitted effect of over 60% in size
WRN helicase inh-2: WRN helicase inhibition, cherry-pick retest; Potency, µM (top dose mostly 57.1 µM), without a hit: top-dose activity, negative = inhibition, usual class: inhibitors; WRN helicase DNA unwinding, fluorescence kinetic; 610 tested, 63% active; shares compounds with WRN helicase inh-1; further: potency means the concentration at half of the fitted maximal effect; nearly all actives have a fitted effect of over 65% in size
TO DNA binding: DNA binding via thiazole orange displacement | Potency, µM (top dose mostly 57.1 µM), for the others: top-dose activity change, negative = inhibition, most hits filed as inhibitors | thiazole orange DNA binding displacement, fluorescence | 610 tested, 10% active | shares compounds with WRN helicase inh-1;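 further: drop in dye fluorescence marks compound binding to DNA; potency means the concentration at half of the fitted maximal effect; on the % scale 0 is the no-effect control and ±100 the full control effect; nearly all actives have a fitted effect of over 60% in size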
BLM helicase inh-2: blocks human BLM helicase in WRN counterscreen | Potency, µM (series often up to 57.1 µM), for inactives: at the highest dose activity change, negative = inhibition, usual class: inhibitors | Recombinant BLM helicase DNA unwinding, red fluorescence | 610 tested, 60% active | shares compounds with WRN helicase inh-1; further: potency means the concentration at half of the fitted maximal effect; nearly all actives have a fitted effect of over 60% in size
ADP-Glo interf: counter-screen for PI5P4K inhibitors: ADP-Glo detection interference, no enzyme | shares compounds with PI5P4K alpha inh | 1,100 tested, under 10 active | AID 743285 | ADP-Glo detection counter-screen, luciferase luminescence, no enzyme | Potency, µM (highest dose often 76.9 µM), inactives show at the highest dose activity change, negative = inhibition, hits mostly inhibitors
* hit, by the source's call; i = inactive; ? = inconclusive; · = no result shown; [ ] = another dose, or the depositor's remark. Unless noted, the call rests on the fitted dose curve; in most records, active means well fitted curve in the direction sought with a large enough effect; inconclusive means small, poorly fitted or top-dose-only effect, or another doubt; inactive means no such curve, though single readings can be large; an effect the other way counts as inactive or inconclusive.

SMILES | PI5P4K alpha inh | APEX1 inh | BLM helicase inh-1 | WRN helicase inh-1 | FEN1 inh-1 | RECQ1 helicase | WRN helicase inh-2 | TO DNA binding | BLM helicase inh-2 | others
CCC(Sc1nc(-c2cccc(OC)c2)c(C#N)c(=O)[nH]1)C(=O)Nc1nnc(C(C)C)s1 (configuration not stated) | ? | 1% | -1% | -6% | -20% | -8% | · | · | ·
COCCNC(=O)CSc1nc(-c2ccc(F)cc2)[nH]c1-c1ccc(Cl)cc1 | · | · | -1% | · | -12% | · | · | · | ·
c1ccc(-c2nnnn2-c2ccccc2)cc1 | -3 | -4% | -3% | 3% | -1% | · | · | · | ·
O=C(Nc1ccccc1C(F)(F)F)c1noc2c1CCCCC2 | · | · | 0% | · | -5% | · | · | · | ·
COc1cc(NS(=O)(=O)c2ccc(NC(=S)NC(=O)c3sc4cc(F)ccc4c3Cl)cc2)nc(OC)n1 | ? | 0% | 4% | ? | ? | -7% | 22µM* | -21% | 24µM* | FEN1 inh-2=?
COC(=O)CNC(=O)C1Cc2ccccc2CN1S(=O)(=O)c1cccs1 (configuration not stated) | -5 | 0% | -5% | -4%[11.6 µM] | -5% | -3% | · | · | · | ADP-Glo interf=-4%
COc1cc(N/C(N)=N/c2nc(C)cc(C)n2)cc(OC)c1 | -3 | 11% | 90% | 39% | ? | · | · | · | · | FEN1 inh-2=54*
COc1cc(/C=C(\C#N)c2nc3ccc(C)cc3[nH]2)cc([N+](=O)[O-])c1O | -88* | ? | -19% | ? | 50µM* | i | 22µM* | 11µM* | 12µM* | FEN1 inh-2=?
COc1cccc(-c2csc(-c3c(N)c(C(=O)c4ccccc4)n4ccccc34)n2)c1 | · | · | -7% | · | 8% | · | · | · | ·
CCCSC1=N/C(=C\c2ccsc2)C(=O)S1 | 1 | -4% | -4% | 2% | -8% | i | · | · | ·
NS(=O)(=O)c1cc(C(=O)NC2CCSc3ccccc32)ccc1Cl (configuration not stated) | -84* | 0.12µM* | 8.9µM* | 0.84µM* | 2.8µM* | · | 0.54µM* | -21% | 0.27µM* | FEN1 inh-2=3.8*;ADP-Glo interf=7%
O=C(O)c1cccc2cccc(-c3c4ccc(=O)c(O)c-4oc4c(O)c(O)ccc34)c12 | -95* | · | · | 3.5µM* | 3.2µM* | · | 1.5µM* | 4.3µM* | 0.38µM* | FEN1 inh-2=3.4*
O=C(O)c1ccccc1NS(=O)(=O)c1ccc(NN=Cc2ccccc2F)c([N+](=O)[O-])c1 | ? | ? | · | 79µM* | ? | · | 24µM* | ? | 22µM* | FEN1 inh-2=76*
Cc1ccc(NCC(=O)Nc2ccc(Br)cc2)cc1C | -3 | -11% | -7% | 0% | 20% | · | · | · | · | ADP-Glo interf=6%
C[C@@H](NC(=O)c1nc[nH]c1C(=O)N[C@@H](Cc1ccccc1)C(=O)OCc1ccccc1)c1ccccc1 | -2 | -2% | -15% | -10% | ? | -26% | · | · | ·
CCOC(=O)c1c(-c2ccc(C)o2)csc1NC(=O)CN1CCN(CC)CC1 | · | -3% | 3% | 6% | 1% | -7% | · | · | ·
N#Cc1c(SCC(=O)Nc2nc3ccc(Br)cc3s2)sc2c(O)cc(=O)[nH]c12 | -102* | -59% | -14% | ? | 28µM* | · | · | · | · | FEN1 inh-2=?;ADP-Glo interf=6%
COc1c(Cl)cc(C(=O)NN)cc1Cl | 5 | -1% | -5% | -26% | 1% | i | · | · | ·
